This is part of a sample that, as a whole, favours compounds with a hit. Of some 83,000 tested, about 20% had one in any assay.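 The test compound was applied at a single concentration to cells in 96-well plates for 48 hours, and percent growth was recorded.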 Calls of active or inactive are those of the source.
tested on: NCI-H23 lung; experiment: NCI-60 one-dose screen, 48 h (100 = growth as untreated, 0 = no growth, -100 = all killed); details: 10 µM unless noted
Protocol: Growth inhibition of the NCI-H23 human Non-Small Cell Lung tumor cell line is measured as a screen for anti-cancer activity. Cells are grown in 96 well plates and exposed to the test compound for 48 hours. Compounds are tested at a single concentration, which is 10^-5 M for most compounds. The reported endpoint is percent growth (GI% or GIPRCNT), where numbers from 0 - 100% represent growth inhibition, and numbers from -100% - 0 represent cell death. For example, a value of 40 represents 60% growth inhibition. A value of 0 means no net growth occurred over the course of the experiment. A value of -40 indicates 40% of cells at the beginning of the experiment died by the end of the experiment. A value of -100 means all cells are dead at the end of the experiment.
NCI-60 Human Tumor Cell Lines Screen was performed using the standard one-dose NCI protocol, which is described in more detail at https://dtp.cancer.gov/discovery_development/nci-60/default.htm.
Compounds with GIPRCNT values below 10 were considered active. Activity score was based on GIPRCNT using the following formula: […]
Score is 0 for GIPRCNT values of 100 or above, 50 for GIPRCNT values of 0, and 100 for GIPRCNT values of -100.

Question: Which growth does the source give for `CC(CN1CCN(CCOCCO)CC1)CN1c2ccccc2Sc2ccc(Cl)cc21` (stereo not given) here?
Answer: 72.7% (inactive)

Question: How did the growth turn out when `CCCc1n(Cc2ccc3ccccc3n2)cc[n+]1Cc1ccc2ccccc2n1` was run?
Answer: 13% (inactive)

Question: For `O=c1[nH]c2ccccc2n2cc3cccnc3c12`, which growth is on record?
Answer: 77.5% (inactive)

Question: For `CC(=O)O[C@H]1[C@H](CC#CC#CC[C@@H]2C[C@]3(C)[C@H]4CC=C5[C@H]6[C@@H](C)[C@H](C)CC[C@]6(C(=O)NCCN(CCN)CCN)CC[C@@]5(C)[C@]4(C)CC[C@H]3C(C)(C)[C@H]2OC(C)=O)C[C@]2(C)[C@H]3CC=C4[C@H]5[C@@H](C)[C@H](C)CC[C@]5(C(=O)NCCN(CCN)CCN)CC[C@@]4(C)[C@]3(C)CC[C@H]2C1(C)C`, which growth is on record?
Answer: 11.9% (inactive)

Question: `COc1ccc([C@@H]2[C@@H](Cl)C(=O)N2c2cc(OC)c(OC)c(OC)c2)cc1C` was tested. Which growth did it give?
Answer: 25.3% (inactive)

Question: How did the growth turn out when `CCOC(C)(c1ccc(Cl)cc1)C1CCNCC1` (stereo not given) was run?
Answer: 101% (inactive)

Question: `COc1ccc(-c2n[nH]nc2-c2cc(OC)c3c(c2)OCO3)cc1` was tested. Which growth did it give?
Answer: 10.4% (inactive)

Question: Which growth does the source give for `CCN(CC)CCC(CNc1ccnc2cc(Cl)ccc12)c1ccc(O)cc1` (stereo not given) here?
Answer: 91.3% (inactive)

Question: With `COc1ccc(/C=C/C(=O)c2ccc(NC(=O)CSc3nnc(-c4ccc(OC)cc4)n3-c3ccccc3)cc2)cc1` as the molecule, how does the growth read?
Answer: 99.2% (inactive)

Question: How did the growth turn out when `Cc1ccc(CSCc2ccc(C(=O)NC3CC3)o2)cc1` was run?
Answer: 82% (inactive)

Question: How did the growth turn out when `O=C(CCCCCCc1nc2ccc(Br)cc2[nH]1)NO` was run?
Answer: -25.6% (active)

Question: With `O=c1cc(N2CCOCC2)oc2c(-c3ccc4c(c3)OCCO4)csc12` as the molecule, how does the growth read?
Answer: 31.9% (inactive)

Question: How did the growth turn out when `Clc1ncnc2scc(C3COc4ccccc4O3)c12` (stereo not given) was run?
Answer: 95.9% (inactive)

Question: Which growth does the source give for `Cc1cc(NC(=O)C2c3ccccc3C(=O)N(CC(C)C)C2c2cccs2)no1` (stereo not given) here?
Answer: 47.6% (inactive)

Question: How did the growth turn out when `CC[C@H](Nc1nc(N)nc(C2CC2)c1C#N)c1nc2cccc(NCc3ccc(C(=O)NO)cc3)c2c(=O)n1-c1ccccc1` was run?
Answer: -14.8% (active)

Question: With `COc1ccc(C(=O)c2c(N)nc3n2CCCC3)cc1OC` as the molecule, how does the growth read?
Answer: 109% (inactive)

Question: With `COc1ccc(C2C=C(c3ccc(Cl)cc3)N=C3SC=CN32)cc1` (stereo not given) as the molecule, how does the growth read?
Answer: 101% (inactive)

Question: With `Cc1cc(O)c(C2=NN(c3ccc(S(N)(=O)=O)cc3)C(c3ccc(Cl)cc3)C2)c(C)c1Cl` (stereo not given) as the molecule, how does the growth read?
Answer: 78.8% (inactive)

Question: Which growth does the source give for `COc1cccc(Cn2c(-c3nonc3NC(C)=O)nc3ccccc32)c1` here?
Answer: 39.8% (inactive)

Question: For `Nc1cc2nc3ccccc3oc-2cc1=O`, which growth is on record?
Answer: -33.2% (active)

Question: How did the growth turn out when `C#CC[C@@H]1C[C@]2(C)[C@H]3CC=C4[C@H]5[C@@H](C)[C@H](C)CC[C@]5(C(=O)NCCCCCCCCN)CC[C@@]4(C)[C@]3(C)CC[C@H]2C(C)(C)[C@H]1OC(C)=O` was run?
Answer: 79.3% (inactive)

Question: `Cc1cc(C)c(C#N)c(SCC(=O)c2sc3c(C#N)c(C)cc(C)[n+]3c2[O-])n1` was tested. Which growth did it give?
Answer: 39.4% (inactive)

Question: For `Cc1cc(C)c2c(n1)sc1c(Nc3ccc(Cl)cc3Cl)ncnc12`, which growth is on record?
Answer: 19% (inactive)

Question: With `CCCCNCCC(O)c1cc2ccc(C(F)(F)F)cc2c2cc(C(F)(F)F)ccc12` (stereo not given) as the molecule, how does the growth read?
Answer: -75.3% (active)

Question: For `COc1cc(C2CC(c3cccc(Nc4ccnc5cc(Cl)ccc45)c3)=NN2c2ccccc2)cc(OC)c1OC` (stereo not given), which growth is on record?
Answer: 79.5% (inactive)

Question: Which growth does the source give for `Oc1[nH]c2ccc(Cl)cc2c1/C=c1/ccc2c(c1)N=C(c1ccc(F)cc1)N=2` here?
Answer: 74.5% (inactive)

Question: For `CCOC(=O)c1ccc(NCCC(=O)O)cc1`, which growth is on record?
Answer: 107% (inactive)

Question: How did the growth turn out when `NC(N)=N/N=C\c1cccc(OCc2ccccc2)c1` was run?
Answer: 79.5% (inactive)

Question: For `COc1cc2cc(C(=O)Nc3ccccc3)c(N)nc2cc1OC`, which growth is on record?
Answer: 77.6% (inactive)

Question: Which growth does the source give for `COc1ccc2[nH]c(C(=O)OCc3ccc4c(Br)cc(Br)c(O)c4n3)cc2c1` here?
Answer: -62.4% (active)

Question: `Oc1ccc(Cl)cc1-c1cc(-c2ccccc2Cl)[nH]n1` was tested. Which growth did it give?
Answer: 47.8% (inactive)

Question: With `Fc1[nH]nc2ccc([C@@H]3Nc4ccc5[nH]ncc5c4[C@H]4C5CCC(C5)[C@@H]34)cc12` (stereo not given in full) as the molecule, how does the growth read?
Answer: 45.2% (inactive)

Question: For `OC(c1cc2c(Cl)cc(Cl)cc2c2cc(C(F)(F)F)ccc12)C1CCCCN1` (stereo not given), which growth is on record?
Answer: -77.5% (active)

Question: With `CCc1ccc(Nc2ncnc3c2cnn3-c2cccc(Br)c2)cc1` as the molecule, how does the growth read?
Answer: 96.1% (inactive)

Question: `CCn1c(CN2CCN(Cc3ccccc3)CC2)nc2cc(NC(=O)c3cccs3)ccc21` was tested. Which growth did it give?
Answer: -39% (active)

Question: `O=C(Nc1ccccc1Cl)Oc1ccc2ccccc2c1` was tested. Which growth did it give?
Answer: 91.3% (inactive)

Question: With `COc1ccc(C(=O)C(CN(C)C)c2ccccc2)cc1` (stereo not given) as the molecule, how does the growth read?
Answer: 13.2% (inactive)

Question: `COc1ccc(-c2oc(=O)ccc2-c2cc(OC)c(OC)c(OC)c2)cc1F` was tested. Which growth did it give?
Answer: 81.4% (inactive)

Question: `Cc1ccc(NC(=O)c2[nH]c(SCCN(C)C)nc2-c2ccc(F)cc2)cc1Nc1ccc2ncn(C)c(=O)c2c1` was tested. Which growth did it give?
Answer: 42.1% (inactive)

Question: Which growth does the source give for `O=C1C=CC(=O)N1c1cccc(N2C(=O)C=CC2=O)c1` here?
Answer: 98.7% (inactive)
